# Laboratory results: the supplement of paper PMC6555819
# Tests used:
# Experiment in all cases: PBM binding z-score (relative to random genomic background probes); higher = stronger binding; sequences stand for … in GC…GCGATTGACAGCGTAGAATGAAGG
# [1] = tested on: FXR:RXRa (NR concentration 270 nM, RXRa partner concentration 90 nM)
# In short: (§1)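 Antibodies against each partner of ligand-free nuclear receptor dimers (one per run) detected binding on custom Agilent 4×180K protein-binding microarrays after 1 h incubation. The double-stranded probes had 34-nt variable regions carrying direct-repeat seeds, single-nucleotide variants, half-site ablations and random human genomic background sequences. Binding z-scores, from regression-normalized fluorescence, use the random background probes as reference.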
# [2] = tested on: LXRa:RXRa (NR concentration 270 nM, RXRa partner concentration 90 nM)
# In short: as §1
# [3] = tested on: LXRa homodimer (NR concentration 270 nM)
# In short: as §1
# [4] = tested on: LXRb:RXRa (NR concentration 270 nM, RXRa partner concentration 90 nM)
# In short: as §1
# [5] = tested on: LXRb homodimer (NR concentration 270 nM)
# In short: as §1
# [6] = tested on: PPARa:RXRa (NR concentration 270 nM, RXRa partner concentration 90 nM)
# In short: as §1
# [7] = tested on: PPARg:RXRa (NR concentration 180 nM, RXRa partner concentration 90 nM)
# In short: as §1
# [8] = tested on: PPARg:RXRa 270nM:90nM, anti-RXR (NR concentration 270 nM, RXRa partner concentration 90 nM)
# In short: as §1
# [9] = tested on: PPARg:RXRa 30nM:10nM, anti-RXR (NR concentration 30 nM, RXRa partner concentration 10 nM)
# In short: as §1
# [10] = tested on: PPARg:RXRa 90nM:30nM, anti-RXR (NR concentration 90 nM, RXRa partner concentration 30 nM)
# In short: as §1
# [11] = tested on: PPARg:RXRa DBDmut IVT, anti-RXR (DBD mutation: RXRa K156A/R161A, NR concentration 270 nM, RXRa partner concentration 90 nM)
# In short: as §1
# [12] = tested on: PPARg:RXRa IVT, anti-PPARg (NR concentration 270 nM, RXRa partner concentration 90 nM)
# In short: as §1
# [13] = tested on: PPARg DBDmut:RXRa IVT, anti-PPARg (DBD mutation: PPARg1 K132A/R137A, NR concentration 270 nM, RXRa partner concentration 90 nM)
# In short: as §1
# [14] = tested on: PPARg DBDmut IVT, anti-PPARg (DBD mutation: PPARg1 K132A/R137A, NR concentration 270 nM)
# In short: as §1
# [15] = tested on: PPARg homodimer (NR concentration 180 nM)
# In short: as §1
# [16] = tested on: PXR:RXRa (NR concentration 270 nM, RXRa partner concentration 90 nM)
# In short: as §1
# [17] = tested on: PXR homodimer (NR concentration 270 nM)
# In short: as §1
# [18] = tested on: RARa:RXR (NR concentration 270 nM, RXRa partner concentration 90 nM)
# In short: as §1
# [19] = tested on: RARa homodimer (NR concentration 270 nM)
# In short: as §1
# [20] = tested on: RARb:RXRa (NR concentration 270 nM, RXRa partner concentration 90 nM)
# In short: as §1
Sequence,PBM binding z-score [1],PBM binding z-score [2],PBM binding z-score [3],PBM binding z-score [4],PBM binding z-score [5],PBM binding z-score [6],PBM binding z-score [7],PBM binding z-score [8],PBM binding z-score [9],PBM binding z-score [10],PBM binding z-score [11],PBM binding z-score [12],PBM binding z-score [13],PBM binding z-score [14],PBM binding z-score [15],PBM binding z-score [16],PBM binding z-score [17],PBM binding z-score [18],PBM binding z-score [19],PBM binding z-score [20]
CGTCGAAGGTCAGCAGGTCAGTGAAAGCGACGTG,5.54,3.8,0.42,3.06,-0.433,4.76,4.28,4.81,1.5,2.88,2.98,3.25,-0.047,-1.4,4.2,3.44,0.233,4.8,1.59,5.24
TCATATAGGTAAATGCTCGGTGAAAGTCCGATCT,1.09,0.864,0.318,0.922,-0.121,1.33,0.611,2.36,3.97,3.11,4.09,1.97,0.975,0.65,0.847,0.631,0.54,0.843,0.605,0.474
ACTAGCAGGCCAAGGTTCACTCAAGATTAGTCCG,0.739,1.16,0.631,1.04,-0.0506,2.89,5.16,6.08,5.04,6.29,1.19,2.08,-0.0687,-0.0109,0.515,1.36,0.191,1.35,0.0605,1.62
ACTATTAGTTGACTTAAGGCAACCGATACGACGC,0.413,0.299,0.175,0.537,1.03,0.139,0.967,0.607,0.511,0.394,0.219,0.392,0.915,1.11,0.0202,0.21,-0.0343,1.43,0.466,0.296
AGTCAAAGTTCATATAGGTAACGTAAGATATGCT,6.32,5.7,5.15,3.66,2.13,4.62,6.76,6.08,3.4,5.1,0.943,3.97,1.58,0.96,2.46,4.96,5,3.57,1.52,4.69
ACTAGTTGGTCAGCTGAGGTCACACGCAATTCGG,4.13,3.59,2.5,3.3,0.152,3.71,1.57,2.37,0.407,1.44,1.54,2.63,0.387,0.616,2.87,5.51,1.79,4.68,0.262,3.53
